As a reminder, the AC50 is the concentration at which the activity in the assay is half-maximal.

Records with an inconclusive call do not appear. Some structures have more than one record in an assay (separate samples or runs), and their calls can disagree. Active and inactive are the calls of the source. How the source made its calls: active means hit-call score of the fitted dose curve at least 0.9, where 1 is the maximum; inconclusive means response in the unintended direction; inactive means score below 0.9.

The values below come from PubChem BioAssay (EPA / NIEHS).

The assay is described as follows: CCTE_Simmons_MITO_viability: CellTiter-Glo Viability Assessment for CCTE's HepG2 Seahorse XF Respirometric Screening Assay [post-hoc], Simmons Lab (AID 2284007).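 On AC50: cells exposed to chemical for 90 min before the ATP read; actives lower ATP signal relative to DMSO baseline meaning reduced viability.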 The protocol:
CCTE_Simmons_MITO is cell-based, respirometric assay using HepG2 cells and a Seahorse XF Analyzer to measure oxygen consumption rates over four temporal phases spanning a total of 72 minutes: pre-injection (pre-treatment), basal (following test compound injection), maximal (following FCCP uncoupler injection), and inhibited (following rotenone/antimycin A injection)CCTE_Simmons_MITO_viability is one of 4 assay components measured from the CCTE_Simmons_MITO assay. It is designed to make measurements of ATP content, a form of viability reporter, as detected with bioluminescence signals by Luciferase-coupled ATP quantitation technology. Data from the assay component CCTE_Simmons_MITO_viability was analyzed at the endpoint, CCTE_Simmons_MITO_viability, in the positive analysis fitting direction relative to DMSO as the negative control and baseline of activity. Using a type of viability reporter, measures of ATP content for loss-of-signal activity can be used to understand the viability. To generalize the intended target to other relatable targets, this assay endpoint is annotated to the cell cycle intended target family, where the subfamily is cytotoxicity.
Test chemicals were administered as a titrated series of 7 concentrations from 125 nM up to 100 uM [final] for 90 minutes prior to single endpoint detection. Three biological replicates of technical singles were run for every chemical concentration tested. Dimethylsulfoxide [DMSO] was used as the vehicle control. Dichlone [DCNQ] was used as the positive control and was administered as a titrated series of 8 concentrations from 10 nM up to 100 uM [final].
Take `O=C1C2(Cl)C3(Cl)C4(Cl)C(Cl)(Cl)C5(Cl)C3(Cl)C1(Cl)C5(Cl)C24Cl` (stereo not given): the AC50 is 71.6 µM (active).

As for `CC(=O)[O][Hg][c]1ccccc1`, the AC50 is 81.7 µM (active).

For `CCC(C)(C)c1ccc(O)c(C(C)(C)CC)c1`, the compound was classed as inactive.

For `CCOP(=S)(OCC)Oc1nc(Cl)c(Cl)cc1Cl`, the AC50 was 23.4 µM (active).

Consider `CCCCCCCCc1ccc(O)cc1`, for which the compound was classed as inactive.

Take `C[C@]12CCC(=O)C[C@@H]1CC[C@@H]1[C@@H]2CC[C@]2(C)[C@@H](O)CC[C@@H]12`: the compound was classed as inactive.

Take `O=[N+]([O-])c1ccc(O)c([N+](=O)[O-])c1`: the call was inactive and the AC50 was 18.1 µM (active).

Take `CC(C)(C)CC(C)(C)c1ccc(O)cc1`: the result was inactive.

On to `C=C(C)C(=O)[O][Sn]([CH2]CCC)([CH2]CCC)[CH2]CCC`, for which the AC50 was 10.9 µM (active).
